Data published in PubChem BioAssay (NCATS).
Where “and” joins values, the source holds several entries; their conditions need not be identical. Identical values can stand only once. Records with an inconclusive call do not appear. Some structures have more than one record in an assay (separate samples or runs), and their calls can disagree. Calls of active or inactive are those of the source. Calls come from the whole dose curve; as a rule, active = well fitted curve in the direction sought with a large enough effect; inconclusive = small, poorly fitted or top-dose-only effect, or another doubt; inactive = no such curve, though single readings can be large; an effect the other way counts as inactive or inconclusive.

Tests used:
[1] = qHTS assay for measurement of the activity of small molecule inhibitors on Zika virus induced Caspase-3 activity in human iPSC derived neural progenitor cells (hNPCs) (AID 1224857); note: nearly all actives have a fitted effect of over 65% in size
How it was run: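 Human iPSC-derived neural progenitor cells pretreated 1 hr with compounds, then infected with Zika virus (2 FFU/cell) for 6 hours at 37 C. Caspase-3/7 measured by Caspase-Glo luminescence; % inhibition calculated from induction scaled to uninfected (0%) and infected (100%) wells.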

[2] = qHTS assay for measurement of the activity of small molecule inhibitors on Zika virus induced Caspase-3 activity in human astrocytoma cells (AID 1224859)
How it was run: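 SNB-19 astrocytoma cells, 250/well, pretreated 1 h with compounds, then Zika virus at 2 FFU/cell for 6 h at 37 C; Caspase-Glo 3/7 luminescence after 30 min; percent inhibition normalised to uninfected and infected controls.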

[3] = qHTS Screen of the MIPE 4.0 Collection Against Ewings Sarcoma (RDES) (AID 1259252); note: nearly all actives have a fitted effect of over 35% in size; note: potency is the fitted concentration of half-maximal effect
How it was run: (§1)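 Dose series incubated 48 h with cells in RPMI plus 5% FBS, glutamine and penicillin/streptomycin; cell viability then quantified via CellTiter-Glo.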

[4] = qHTS Screen of the MIPE 4.0 Collection Against Ewings Sarcoma (TC71) (AID 1259253); note: nearly all actives have a fitted effect of over 40% in size; note: potency is the fitted concentration of half-maximal effect
How it was run: as §1

[5] = qHTS Screen of the MIPE 4.0 Collection Against Ewings Sarcoma (EW8) (AID 1259255); note: nearly all actives have a fitted effect of over 35% in size; note: potency is the fitted concentration of half-maximal effect
How it was run: as §1

[6] = qHTS Screen of the MIPE 4.0 Collection Against Ewings Sarcoma (TC32) (AID 1259256); note: nearly all actives have a fitted effect of over 45% in size; note: potency is the fitted concentration of half-maximal effect
How it was run: as §1

[7] = P-glycoprotein substrates identified in KB-8-5-11 adenocarcinoma cell line, qHTS therapeutic library screen (AID 1346987); note: nearly all actives have a fitted effect of over 65% in size; note: potency is the fitted concentration of half-maximal effect
How it was run: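 Steps: plate 500 KB-8-5-11 cells/well in DMEM + 10% FCS (colchicine removed); pin compounds in dose-response; incubate 72 h, 37 degree C, 5% CO2; add CellTiter-Glo, 5 min; read luminescence.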

[8] = NS1 protein of Zika virus - qHTS assay to identify small molecule inhibitors in human HEK 293 cells (AID 1347053); note: nearly all actives have a fitted effect of over 55% in size; note: potency is the fitted concentration of half-maximal effect
How it was run: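 HEK 293; 20 h pre-culture, 37 C/5% CO2; cpd 1 h pre-infection; ZIKV MR766, MOI = 0.5, 24 h, 37 C; TR-FRET NS1 readout (two anti-NS1 Abs); norm. to no-virus vs infected.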

[9] = P-glycoprotein substrates identified in KB-3-1 adenocarcinoma cell line, qHTS therapeutic library screen (AID 1346986);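 note: potency is the fitted concentration of half-maximal effect; potency is for cytotoxicity meaning loss of cell viability; nearly all actives have a fitted effect of over 60% in size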
How it was run: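 KB-3-1 parental and colchicine-selected P-gp-overexpressing KB-8-5-11 cells (colchicine omitted during assay), 500 cells/well, dosed in dose-response for 72 h at 37 °C; CellTiter-Glo luminescence. Cytotoxic: curve class -1.1 to -2.4, max response >50%, AC50 < 10 uM.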

CNC(=O)c1c(F)cccc1Nc1nc(Nc2cc3c(cc2OC)CCN3C(=O)CN(C)C)nc2[nH]ccc12
Potency [1]: inactive | Potency [2]: inactive | Potency [3]: 20.9 µM (active) | Potency [4]: 20.9 µM (active) | Potency [5]: 7.43 µM (active) | Potency [6]: 1.32 µM (active) | Potency [7]: 16.6 µM (active) and 18.4 µM (active) | Potency [8]: inactive

CN1CCN(Cc2ccc(NC(=O)Nc3ccc(Oc4cc(NC(=O)C5CC5)ncn4)cc3)cc2C(F)(F)F)CC1
Potency [1]: inactive | Potency [2]: inactive | Potency [3]: 0.372 µM (active) | Potency [4]: 0.132 µM (active) | Potency [5]: 0.372 µM (active) | Potency [6]: 0.296 µM (active) | Potency [7]: 5.8 µM (active) | Potency [8]: 1.18 µM (active)

COc1cc(-c2nn(C3CCC(N4CCN(C(C)=O)CC4)CC3)c3ncnc(N)c23)ccc1NC(=O)c1cc2ccccc2n1C (centres undefined)
Potency [1]: inactive | Potency [2]: inactive | Potency [3]: 1.87 µM (active) | Potency [4]: 2.96 µM (active) | Potency [5]: 6.62 µM (active) | Potency [6]: 3.72 µM (active) | Potency [7]: inactive and 20.6 µM (active) | Potency [8]: inactive

COc1cc2nccc(Oc3ccc(NC(=O)C4(C(=O)Nc5ccc(F)cc5)CC4)cc3)c2cc1OC
Potency [1]: inactive | Potency [2]: inactive | Potency [3]: 1.32 µM (active) | Potency [4]: 2.35 µM (active) | Potency [5]: 1.05 µM (active) | Potency [6]: 1.66 µM (active) | Potency [7]: 16.6 µM (active) and 9.2 µM (active)

O=C(CCCCCCC(=O)Nc1ccc([C@H]2O[C@@H](CSc3nc(-c4ccccc4)c(-c4ccccc4)o3)C[C@@H](c3ccc(CO)cc3)O2)cc1)NO
Potency [1]: inactive | Potency [2]: inactive | Potency [3]: 7.43 µM (active) | Potency [4]: 13.2 µM (active) | Potency [5]: 4.69 µM (active) | Potency [6]: 13.2 µM (active) | Potency [7]: 11.8 µM (active) and inactive | Potency [8]: inactive

Nc1ncnc2c1c(-c1cccc(OCc3ccccc3)c1)cn2C1CC(CN2CCCC2)C1 (centres undefined)
Potency [1]: inactive | Potency [2]: inactive | Potency [3]: 23.5 µM (active) | Potency [4]: 5.26 µM (active) | Potency [5]: 16.6 µM (active) | Potency [6]: 5.26 µM (active) | Potency [7]: 16.6 µM (active) and 6.51 µM (active) | Potency [8]: inactive

COC(=O)Nc1nc2ccc(C(=O)c3ccc(F)cc3)cc2[nH]1
Potency [1]: inactive | Potency [2]: inactive | Potency [3]: 0.743 µM (active) | Potency [4]: 1.05 µM (active) | Potency [5]: 0.662 µM (active) | Potency [6]: 0.372 µM (active) | Potency [7]: 418 nM (active) and 1.03 µM (active)

COCCOc1ccc2c(c1)ncn2-c1ccc2cccc(N3CCC(N)CC3)c2n1
Potency [1]: inactive | Potency [2]: inactive | Potency [3]: 18.7 µM (active) | Potency [4]: 14.8 µM (active) | Potency [5]: 18.7 µM (active) | Potency [6]: 23.5 µM (active) | Potency [7]: 23.5 µM (active)

C[C@]12CC[C@H](O)CC1=CCC1C2CC[C@]2(C)C(n3cnc4ccccc43)=CCC12 (some centres undefined)
Potency [1]: inactive | Potency [2]: inactive | Potency [3]: inactive | Potency [4]: inactive | Potency [5]: inactive | Potency [6]: inactive | Potency [7]: inactive | Potency [8]: inactive

Cn1c2ccccc2c2c3c(c4c5ccccc5n(CCC#N)c4c21)CNC3=O
Potency [1]: inactive | Potency [2]: inactive | Potency [3]: 0.935 µM (active) | Potency [4]: 1.18 µM (active) | Potency [5]: 8.33 µM (active) | Potency [6]: 4.69 µM (active) | Potency [7]: 5.8 µM (active)

CC(C)c1cnn2c(NCc3ccccc3)cc(N[C@@H](CO)[C@H](O)CO)nc12
Potency [1]: inactive | Potency [2]: inactive | Potency [3]: 0.469 µM (active) | Potency [4]: 0.264 µM (active) | Potency [5]: 0.372 µM (active) | Potency [6]: 0.296 µM (active) | Potency [7]: 1.18 µM (active) and 4.61 µM (active) | Potency [8]: 0.526 µM (active)

O=C(Nc1nc2cccc(-c3ccc(CN4CCS(=O)(=O)CC4)cc3)n2n1)C1CC1
Potency [1]: inactive | Potency [2]: inactive | Potency [3]: 16.6 µM (active) | Potency [4]: 9.35 µM (active) | Potency [5]: 9.35 µM (active) | Potency [6]: 8.33 µM (active) | Potency [9]: 20.6 µM (active) | Potency [8]: inactive

COc1cccc(Nc2c(C(N)=O)cnc3c(C)cc(S(=O)(=O)c4cccc(C(=O)N(C)C)c4)cc23)c1
Potency [1]: inactive | Potency [2]: inactive | Potency [3]: inactive | Potency [4]: inactive | Potency [5]: inactive | Potency [6]: inactive | Potency [7]: inactive | Potency [8]: inactive

Nc1ncnc2c1c(-c1cnc3[nH]ccc3c1)nn2C1CCCC1
Potency [1]: inactive | Potency [2]: inactive | Potency [3]: 0.469 µM (active) | Potency [4]: 0.662 µM (active) | Potency [5]: 2.09 µM (active) | Potency [6]: 1.05 µM (active) | Potency [7]: 590 nM (active) and 2.06 µM (active) | Potency [8]: 16.6 µM (active)

COc1c(OCCCN2CCOCC2)ccc2c3n(c(=NC(=O)c4cnc(N)nc4)nc12)CCN3
Potency [1]: inactive | Potency [2]: inactive | Potency [3]: 0.0575 µM (active) | Potency [4]: 1.82 µM (active) | Potency [5]: 0.724 µM (active) | Potency [6]: 0.457 µM (active) | Potency [7]: 0.15 µM (active)

CC(C)CC(=O)Nc1n[nH]c2c1CN(C(=O)C1CCN(C)CC1)C2(C)C
Potency [1]: inactive | Potency [2]: inactive | Potency [3]: 0.296 µM (active) | Potency [4]: 0.743 µM (active) | Potency [5]: 1.32 µM (active) | Potency [6]: 0.833 µM (active) | Potency [7]: inactive | Potency [8]: 26.4 µM (active)

COc1cccc2c(NCc3ccccc3)nc(-n3c(N)nc4ccccc43)nc12
Potency [1]: inactive | Potency [2]: inactive | Potency [3]: 8.33 µM (active) | Potency [4]: 8.33 µM (active) | Potency [5]: 8.33 µM (active) | Potency [6]: 10.5 µM (active) | Potency [7]: inactive | Potency [8]: 9.35 µM (active)

CNC(=O)c1ccc(-c2cnc3ncc(Cc4ccc5ncccc5c4)n3n2)cc1F
Potency [1]: inactive | Potency [2]: inactive | Potency [3]: inactive | Potency [4]: inactive | Potency [5]: inactive | Potency [6]: inactive | Potency [7]: inactive | Potency [8]: inactive
